{"source": "the supplement of paper PMC10849652", "note": "Targets with a hit are over-represented here; the source holds about 7,900 in all. About 0.6% of all pairs of compound and target were hits.", "data": [{"compound": "Cc1sc2c(c1C)C(c1ccc(Cl)cc1)=N[C@@H](CC(=O)OC(C)(C)C)c1nnc(C)n1-2", "assay": "log2 fold change, soluble protein after heating vs DMSO (PISA); higher = thermal stabilisation; K562 cells, 10 uM, 30 min; active = over 0.2 and 3.5 SD of the protein, either way, in both replicates (recomputed)", "outline": "(§1)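 Soluble protein was quantified by TMTpro 16plex LC-MS/MS after channel sums were equalised. It was obtained as the supernatant after 21,000xg for 90 min from pooled aliquots of K562 cells (2×10^6 cells/mL, 10 μM compound, 30 min) heated for 3 min across 48°C-58°C and extracted in PBS with 0.5% NP-40 at 4°C. Thermal stability values are relative to control samples and come from duplicates. They are given as log2 fold changes.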", "values": [{"target": "RPS3 (UniProt P23396)", "log2 fold change": "0.083 (inactive)"}, {"target": "RNF167 (UniProt Q9H6Y7)", "log2 fold change": "-0.017 (inactive)"}, {"target": "SEC24A (UniProt O95486)", "log2 fold change": "-0.027 (inactive)"}, {"target": "RSRC1 (UniProt Q96IZ7)", "log2 fold change": "-0.019 (inactive)"}, {"target": "RB1CC1 (UniProt Q8TDY2)", "log2 fold change": "0.029 (inactive)"}, {"target": "RBM39 (UniProt Q14498)", "log2 fold change": "0.019 (inactive)"}, {"target": "RCC1 isoform 2 (UniProt P18754)", "sequence (P18754 whole entry, looked up)": "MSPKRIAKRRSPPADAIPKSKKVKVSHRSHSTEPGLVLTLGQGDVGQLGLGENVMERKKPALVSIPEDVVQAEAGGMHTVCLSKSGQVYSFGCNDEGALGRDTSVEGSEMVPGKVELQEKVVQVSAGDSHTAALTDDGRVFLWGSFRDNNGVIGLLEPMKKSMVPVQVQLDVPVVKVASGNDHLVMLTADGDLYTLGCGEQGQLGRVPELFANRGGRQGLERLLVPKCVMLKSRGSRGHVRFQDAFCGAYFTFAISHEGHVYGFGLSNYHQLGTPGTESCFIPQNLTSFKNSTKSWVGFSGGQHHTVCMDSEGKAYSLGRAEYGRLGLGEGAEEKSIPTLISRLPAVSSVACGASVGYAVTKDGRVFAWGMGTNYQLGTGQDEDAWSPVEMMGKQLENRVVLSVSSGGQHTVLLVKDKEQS", "log2 fold change": "0.012 (inactive)"}, {"target": "RPS6KA3 (UniProt P51812)", "log2 fold change": "-0.034 (inactive)"}, {"target": "RDH10 (UniProt Q8IZV5)", "log2 fold change": "-0.058 (inactive)"}, {"target": "RNF220 (UniProt Q5VTB9)", "sequence (Q5VTB9 whole entry, looked up)": "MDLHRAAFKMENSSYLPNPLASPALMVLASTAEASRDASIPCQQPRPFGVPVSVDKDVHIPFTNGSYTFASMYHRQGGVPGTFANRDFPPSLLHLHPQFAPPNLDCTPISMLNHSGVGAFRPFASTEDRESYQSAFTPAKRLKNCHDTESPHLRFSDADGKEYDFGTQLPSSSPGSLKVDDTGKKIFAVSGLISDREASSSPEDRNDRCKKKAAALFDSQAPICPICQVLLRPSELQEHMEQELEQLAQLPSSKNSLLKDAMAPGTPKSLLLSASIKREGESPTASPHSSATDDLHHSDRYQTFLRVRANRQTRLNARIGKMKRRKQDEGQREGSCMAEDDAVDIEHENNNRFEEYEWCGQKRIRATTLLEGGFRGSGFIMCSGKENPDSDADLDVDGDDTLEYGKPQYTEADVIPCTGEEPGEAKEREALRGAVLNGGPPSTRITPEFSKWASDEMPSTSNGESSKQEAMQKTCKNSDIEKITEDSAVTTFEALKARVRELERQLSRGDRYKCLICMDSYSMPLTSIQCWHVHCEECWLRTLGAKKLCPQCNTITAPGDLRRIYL", "log2 fold change": "-0.045 (inactive)"}, {"target": "RAP2C (UniProt Q9Y3L5)", "log2 fold change": "0.038 (inactive)"}, {"target": "RAD51 (UniProt Q06609)", "sequence (Q06609 whole entry, looked up)": "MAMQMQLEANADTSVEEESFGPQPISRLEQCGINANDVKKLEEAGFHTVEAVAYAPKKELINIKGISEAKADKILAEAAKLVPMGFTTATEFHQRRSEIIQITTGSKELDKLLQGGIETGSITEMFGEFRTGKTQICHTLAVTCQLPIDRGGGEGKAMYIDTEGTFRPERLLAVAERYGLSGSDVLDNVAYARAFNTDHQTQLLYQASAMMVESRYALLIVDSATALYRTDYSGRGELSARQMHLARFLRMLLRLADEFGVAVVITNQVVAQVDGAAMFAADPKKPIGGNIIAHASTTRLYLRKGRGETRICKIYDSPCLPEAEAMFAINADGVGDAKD", "log2 fold change": "0 (inactive)"}, {"target": "RRP9 (UniProt O43818)", "sequence (O43818 whole entry, looked up)": "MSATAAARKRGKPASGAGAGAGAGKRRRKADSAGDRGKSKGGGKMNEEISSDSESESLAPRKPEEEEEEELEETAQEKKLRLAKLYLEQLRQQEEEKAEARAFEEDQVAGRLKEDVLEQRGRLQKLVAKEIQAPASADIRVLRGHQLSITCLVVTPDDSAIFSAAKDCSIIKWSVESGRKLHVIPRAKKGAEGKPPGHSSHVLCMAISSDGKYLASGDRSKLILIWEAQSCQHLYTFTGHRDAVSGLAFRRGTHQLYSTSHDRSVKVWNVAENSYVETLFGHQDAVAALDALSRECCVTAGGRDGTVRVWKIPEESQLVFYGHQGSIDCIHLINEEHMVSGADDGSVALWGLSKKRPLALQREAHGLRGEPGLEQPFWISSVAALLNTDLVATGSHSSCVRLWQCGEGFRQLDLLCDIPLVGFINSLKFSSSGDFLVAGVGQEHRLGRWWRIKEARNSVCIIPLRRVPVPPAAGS", "log2 fold change": "0.015 (inactive)"}, {"target": "SEH1L isoform 1 (UniProt Q96EE3)", "log2 fold change": "-0.014 (inactive)"}, {"target": "RAPGEF4 (UniProt Q8WZA2)", "log2 fold change": "-0.028 (inactive)"}, {"target": "RIOK2 (UniProt Q9BVS4)", "log2 fold change": "0.116 (inactive)"}, {"target": "SHROOM2 (UniProt Q13796)", "log2 fold change": "-0.008 (inactive)"}, {"target": "RPS25 (UniProt P62851)", "log2 fold change": "0.09 (inactive)"}, {"target": "SCYL3 isoform 2 (UniProt Q8IZE3)", "sequence (Q8IZE3 whole entry, looked up)": "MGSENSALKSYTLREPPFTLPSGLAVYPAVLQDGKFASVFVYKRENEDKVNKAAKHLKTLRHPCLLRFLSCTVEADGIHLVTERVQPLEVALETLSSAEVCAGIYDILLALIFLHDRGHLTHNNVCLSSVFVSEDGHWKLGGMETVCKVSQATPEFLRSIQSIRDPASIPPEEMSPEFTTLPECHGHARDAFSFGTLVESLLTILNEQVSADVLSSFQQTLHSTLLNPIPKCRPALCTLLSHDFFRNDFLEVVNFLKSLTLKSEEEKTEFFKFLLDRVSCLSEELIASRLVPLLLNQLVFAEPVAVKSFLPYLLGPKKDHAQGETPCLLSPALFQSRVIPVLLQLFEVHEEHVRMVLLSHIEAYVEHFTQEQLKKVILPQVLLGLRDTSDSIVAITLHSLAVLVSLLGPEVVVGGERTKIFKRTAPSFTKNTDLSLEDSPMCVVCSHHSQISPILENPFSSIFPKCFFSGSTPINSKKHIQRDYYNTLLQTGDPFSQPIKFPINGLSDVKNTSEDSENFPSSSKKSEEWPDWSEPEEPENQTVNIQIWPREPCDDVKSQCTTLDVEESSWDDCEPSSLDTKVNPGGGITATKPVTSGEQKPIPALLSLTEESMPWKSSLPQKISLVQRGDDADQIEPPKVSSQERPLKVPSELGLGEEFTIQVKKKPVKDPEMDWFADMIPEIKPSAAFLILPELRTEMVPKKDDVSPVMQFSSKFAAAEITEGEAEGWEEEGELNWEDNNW", "log2 fold change": "0.041 (inactive)"}, {"target": "SACM1L (UniProt Q9NTJ5)", "log2 fold change": "-0.044 (inactive)"}, {"target": "ROCK2 (UniProt O75116)", "log2 fold change": "0.024 (inactive)"}, {"target": "RBIS (UniProt Q8N0T1)", "sequence (Q8N0T1 whole entry, looked up)": "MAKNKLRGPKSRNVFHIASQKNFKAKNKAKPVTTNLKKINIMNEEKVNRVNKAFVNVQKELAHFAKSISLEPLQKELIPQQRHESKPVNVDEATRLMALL", "log2 fold change": "0.101 (inactive)"}, {"target": "RALY (UniProt Q9UKM9)", "log2 fold change": "0.031 (inactive)"}, {"target": "RNF2 (UniProt Q99496)", "sequence (Q99496 whole entry, looked up)": "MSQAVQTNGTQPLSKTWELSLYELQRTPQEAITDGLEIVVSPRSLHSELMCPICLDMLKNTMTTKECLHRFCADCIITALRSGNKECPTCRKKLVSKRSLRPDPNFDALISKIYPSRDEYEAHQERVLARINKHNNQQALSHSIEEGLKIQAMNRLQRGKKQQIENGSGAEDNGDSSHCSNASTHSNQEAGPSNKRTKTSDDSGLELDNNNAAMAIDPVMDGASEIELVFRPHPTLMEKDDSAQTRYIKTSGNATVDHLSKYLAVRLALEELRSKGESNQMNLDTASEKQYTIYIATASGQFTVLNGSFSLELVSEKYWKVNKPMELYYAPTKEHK", "log2 fold change": "0.064 (inactive)"}, {"target": "REL (UniProt Q04864)", "sequence (Q04864 whole entry, looked up)": "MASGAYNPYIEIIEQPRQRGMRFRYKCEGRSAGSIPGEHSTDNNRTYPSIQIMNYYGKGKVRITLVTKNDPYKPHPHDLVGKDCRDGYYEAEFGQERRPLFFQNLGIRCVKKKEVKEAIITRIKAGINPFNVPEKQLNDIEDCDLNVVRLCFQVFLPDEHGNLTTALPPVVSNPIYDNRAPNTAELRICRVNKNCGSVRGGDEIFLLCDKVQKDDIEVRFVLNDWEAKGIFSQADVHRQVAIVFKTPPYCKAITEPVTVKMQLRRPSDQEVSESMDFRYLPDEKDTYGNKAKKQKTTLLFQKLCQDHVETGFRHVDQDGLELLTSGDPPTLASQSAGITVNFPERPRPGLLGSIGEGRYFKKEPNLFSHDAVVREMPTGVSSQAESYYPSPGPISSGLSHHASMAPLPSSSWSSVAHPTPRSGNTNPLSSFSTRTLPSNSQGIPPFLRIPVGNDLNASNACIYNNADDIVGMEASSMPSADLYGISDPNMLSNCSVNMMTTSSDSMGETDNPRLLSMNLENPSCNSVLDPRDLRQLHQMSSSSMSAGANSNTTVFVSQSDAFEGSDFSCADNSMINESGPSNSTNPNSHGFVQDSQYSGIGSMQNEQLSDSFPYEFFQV", "log2 fold change": "0.037 (inactive)"}, {"target": "RPS6KA1 isoform 2 (UniProt Q15418)", "log2 fold change": "-0.009 (inactive)"}, {"target": "SLC1A3 (UniProt P43003)", "log2 fold change": "0.17 (inactive)"}, {"target": "RPAIN isoform 8 (UniProt Q86UA6)", "sequence (Q86UA6 whole entry, looked up)": "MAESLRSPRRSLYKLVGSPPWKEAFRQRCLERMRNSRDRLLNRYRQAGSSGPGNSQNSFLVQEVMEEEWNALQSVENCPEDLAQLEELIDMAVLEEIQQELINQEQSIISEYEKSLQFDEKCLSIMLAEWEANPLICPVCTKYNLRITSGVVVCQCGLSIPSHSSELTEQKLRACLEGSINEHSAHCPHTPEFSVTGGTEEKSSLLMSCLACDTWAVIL", "log2 fold change": "-0.038 (inactive)"}, {"target": "RAB9A (UniProt P51151)", "log2 fold change": "-0.04 (inactive)"}, {"target": "RELA (UniProt Q04206)", "log2 fold change": "0.031 (inactive)"}, {"target": "RPS5 (UniProt P46782)", "log2 fold change": "0.082 (inactive)"}, {"target": "RETSAT (UniProt Q6NUM9)", "log2 fold change": "-0.15 (inactive)"}, {"target": "SAMSN1 isoform 3 (UniProt Q9NSI8)", "log2 fold change": "-0.01 (inactive)"}, {"target": "SH3GL1 (UniProt Q99961)", "sequence (Q99961 whole entry, looked up)": "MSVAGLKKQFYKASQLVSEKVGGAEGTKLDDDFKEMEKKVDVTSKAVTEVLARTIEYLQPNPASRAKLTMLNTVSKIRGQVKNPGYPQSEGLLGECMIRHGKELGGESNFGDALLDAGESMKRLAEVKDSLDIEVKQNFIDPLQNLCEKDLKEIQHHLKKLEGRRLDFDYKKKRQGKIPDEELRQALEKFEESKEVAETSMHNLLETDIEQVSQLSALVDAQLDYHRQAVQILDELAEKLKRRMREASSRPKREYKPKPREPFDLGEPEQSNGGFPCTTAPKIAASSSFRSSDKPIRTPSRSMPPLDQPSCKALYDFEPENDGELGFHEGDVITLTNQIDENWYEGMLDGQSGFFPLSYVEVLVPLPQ", "log2 fold change": "0.002 (inactive)"}, {"target": "RGS10 (UniProt O43665)", "sequence (O43665 whole entry, looked up)": "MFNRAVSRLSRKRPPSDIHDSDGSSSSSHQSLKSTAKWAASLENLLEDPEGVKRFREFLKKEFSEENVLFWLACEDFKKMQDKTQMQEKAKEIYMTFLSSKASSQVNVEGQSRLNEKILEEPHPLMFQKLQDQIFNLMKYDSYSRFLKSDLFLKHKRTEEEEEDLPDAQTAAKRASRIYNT", "log2 fold change": "-0.022 (inactive)"}, {"target": "SCG3 (UniProt Q8WXD2)", "sequence (Q8WXD2 whole entry, looked up)": "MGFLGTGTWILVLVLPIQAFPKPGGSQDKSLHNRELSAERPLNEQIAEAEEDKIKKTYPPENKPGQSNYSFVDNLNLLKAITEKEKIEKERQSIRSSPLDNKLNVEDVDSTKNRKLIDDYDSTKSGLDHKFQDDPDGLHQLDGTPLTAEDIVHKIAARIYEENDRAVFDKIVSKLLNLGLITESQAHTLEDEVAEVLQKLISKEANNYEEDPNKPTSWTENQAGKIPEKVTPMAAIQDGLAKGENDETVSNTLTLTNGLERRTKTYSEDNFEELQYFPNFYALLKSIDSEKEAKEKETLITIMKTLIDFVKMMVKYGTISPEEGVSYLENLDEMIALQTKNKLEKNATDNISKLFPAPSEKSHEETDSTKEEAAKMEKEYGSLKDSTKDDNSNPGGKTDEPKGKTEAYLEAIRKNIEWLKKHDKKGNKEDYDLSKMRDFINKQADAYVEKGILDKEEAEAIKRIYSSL", "log2 fold change": "0 (inactive)"}, {"target": "SAAL1 (UniProt Q96ER3)", "log2 fold change": "0.109 (inactive)"}]}, {"compound": "c1ccc([C@@H]2C[C@H]2NC2CCNCC2)cc1", "assay": "log2 fold change, soluble protein after heating vs DMSO (PISA); higher = thermal stabilisation; K562 cells, 10 uM, 30 min; active = over 0.2 and 3.5 SD of the protein, either way, in both replicates (recomputed)", "outline": "as §1", "values": [{"target": "RPS3 (UniProt P23396)", "log2 fold change": "0.015 (inactive)"}, {"target": "RNF167 (UniProt Q9H6Y7)", "log2 fold change": "0.001 (inactive)"}, {"target": "SEC24A (UniProt O95486)", "log2 fold change": "-0.021 (inactive)"}, {"target": "RSRC1 (UniProt Q96IZ7)", "log2 fold change": "-0.03 (inactive)"}, {"target": "RB1CC1 (UniProt Q8TDY2)", "log2 fold change": "-0.063 (inactive)"}, {"target": "RBM39 (UniProt Q14498)", "log2 fold change": "0.158 (inactive)"}, {"target": "RCC1 isoform 2 (UniProt P18754)", "log2 fold change": "-0.058 (inactive)"}, {"target": "RPS6KA3 (UniProt P51812)", "log2 fold change": "-0.006 (inactive)"}, {"target": "RDH10 (UniProt Q8IZV5)", "log2 fold change": "-0.031 (inactive)"}, {"target": "RNF220 (UniProt Q5VTB9)", "log2 fold change": "0.038 (inactive)"}, {"target": "RAP2C (UniProt Q9Y3L5)", "log2 fold change": "-0.011 (inactive)"}, {"target": "RAD51 (UniProt Q06609)", "log2 fold change": "-0.053 (inactive)"}, {"target": "RRP9 (UniProt O43818)", "log2 fold change": "0.1 (inactive)"}, {"target": "SEH1L isoform 1 (UniProt Q96EE3)", "log2 fold change": "0.017 (inactive)"}, {"target": "RAPGEF4 (UniProt Q8WZA2)", "log2 fold change": "-0.176 (inactive)"}, {"target": "RIOK2 (UniProt Q9BVS4)", "log2 fold change": "-0.009 (inactive)"}, {"target": "SHROOM2 (UniProt Q13796)", "log2 fold change": "-0.072 (inactive)"}, {"target": "RPS25 (UniProt P62851)", "log2 fold change": "0.002 (inactive)"}, {"target": "SCYL3 isoform 2 (UniProt Q8IZE3)", "log2 fold change": "-0.113 (inactive)"}, {"target": "SACM1L (UniProt Q9NTJ5)", "log2 fold change": "0.006 (inactive)"}, {"target": "ROCK2 (UniProt O75116)", "log2 fold change": "-0.01 (inactive)"}, {"target": "RBIS (UniProt Q8N0T1)", "log2 fold change": "0 (inactive)"}, {"target": "RALY (UniProt Q9UKM9)", "log2 fold change": "0.003 (inactive)"}, {"target": "RNF2 (UniProt Q99496)", "log2 fold change": "0.085 (inactive)"}, {"target": "REL (UniProt Q04864)", "log2 fold change": "0.065 (inactive)"}, {"target": "RPS6KA1 isoform 2 (UniProt Q15418)", "log2 fold change": "-0.018 (inactive)"}, {"target": "SLC1A3 (UniProt P43003)", "log2 fold change": "0.039 (inactive)"}, {"target": "RPAIN isoform 8 (UniProt Q86UA6)", "log2 fold change": "0.006 (inactive)"}, {"target": "RAB9A (UniProt P51151)", "log2 fold change": "0.001 (inactive)"}, {"target": "RELA (UniProt Q04206)", "log2 fold change": "0.008 (inactive)"}, {"target": "RPS5 (UniProt P46782)", "log2 fold change": "0.001 (inactive)"}, {"target": "RETSAT (UniProt Q6NUM9)", "log2 fold change": "0.042 (inactive)"}, {"target": "SAMSN1 isoform 3 (UniProt Q9NSI8)", "log2 fold change": "-0.01 (inactive)"}, {"target": "SH3GL1 (UniProt Q99961)", "log2 fold change": "-0.049 (inactive)"}, {"target": "RGS10 (UniProt O43665)", "log2 fold change": "-0.058 (inactive)"}, {"target": "SCG3 (UniProt Q8WXD2)", "log2 fold change": "0.051 (inactive)"}, {"target": "SAAL1 (UniProt Q96ER3)", "log2 fold change": "-0.043 (inactive)"}]}]}
